Test [1] is described as follows: NCI Yeast Anticancer Drug Screen. Data for the rad50 strain (AID 155).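 Further: 0% = growth of vehicle-only cultures of the same strain.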 Particulars: S. cerevisiae rad50 strain growth inhibition, active compounds read high. The essentials: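 Genetically altered yeast (DNA repair pathway); compound treatment; growth inhibition vs vehicle ctrl.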
Test [2] is described as follows: NCI Yeast Anticancer Drug Screen. Data for the mec2-1 strain (AID 157). Particulars: S. cerevisiae mec2-1 strain, active compounds read high. The essentials: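 Using mec2-1 yeast: add compound, measure growth, express inhibition versus vehicle-treated cultures.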
The nature of test [3]: NCI Yeast Anticancer Drug Screen. Data for the sgs1 mgt1 strain (AID 161).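 Further: 0% = growth of cultures given vehicle only.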 To be noted: S. cerevisiae sgs1 mgt1 strain, active compounds read high. The essentials: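 Compounds are added to genetically altered yeast, and growth is compared with cultures given vehicle alone to give percent inhibition.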
Test [4] can be described thus: NCI Yeast Anticancer Drug Screen. Data for the cln2 rad14 strain (AID 165).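 Further: 0% = growth equal to vehicle treated cultures.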 To be noted: S. cerevisiae cln2 rad14 strain, active compounds read high. An outline of the steps: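 Yeast strain cln2 rad14, bearing defects in cell cycle control and DNA repair, serves as the test system; values reflect growth inhibition compared with vehicle.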
Test [5] can be described thus: NCI Yeast Anticancer Drug Screen. Data for the bub3 strain (AID 167). Particulars: S. cerevisiae bub3 mutant strain, active compounds read high. An outline of the steps: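 Yeast carrying a defined mutation is treated with each compound, and growth is compared with that of vehicle-exposed cells to give inhibition.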
Test [6] in a line: NCI Yeast Anticancer Drug Screen. Data for the mlh1 rad18 strain (AID 175). To be noted: S. cerevisiae mlh1 rad18 strain growth inhibition, active compounds read high. An outline of the steps: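 Steps: expose repair-defective yeast to compound; measure growth; express inhibition against vehicle-treated controls.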
The mark [7] stands for this setting: at 5.0 µM (retest, dose inferred, filed as 0.5).
Setting [8] is: at 50.0 µM (retest, dose inferred, filed as 5.0).

This is part of a sample that, as a whole, favours compounds with a hit. Of some 79,000 tested, about 15% had one in any assay. Unmarked numbers belong to inactive results. Activity calls are given as the source filed them. No stated cut-off is given here; in the data, active means growth inhibition above about 70%; inactive means the rest.

For the compound `Nc1c([N+](=O)[O-])cc(Cl)cc1[N+](=O)[O-]`, the growth inhibition is 1% in test [1] (setting [7]); 84% (active) in test [1] (setting [8]); 73.8% (active) in test [1] (at 50.0 µM); 0% in test [2] (setting [7]); 89% (active) in test [2] (setting [8]); 63.8% in test [2] (at 50.0 µM). Further, the growth inhibition is 1% in test [3] (setting [7]); 98% (active) in test [3] (setting [8]); 94.2% (active) in test [3] (at 50.0 µM); 1% in test [4] (setting [7]); 28% in test [4] (setting [8]); -14.6% in test [4] (at 50.0 µM). The growth inhibition is -3% in test [5] (setting [7]); 86% (active) in test [5] (setting [8]); 64.7% in test [5] (at 50.0 µM); 2% in test [6] (setting [7]); 97% (active) in test [6] (setting [8]); 78.3% (active) in test [6] (at 50.0 µM).
For the compound `CC(c1ccccc1)N1O[C@]12CC[C@@]1(C)C(CCCC13OCCO3)C2` (some centres not stated), the growth inhibition is 88% (active) in test [1] (setting [7]); 97% (active) in test [1] (setting [8]); 92% (active) in test [1] (at 50.0 µM); 97% (active) in test [2] (setting [7]); 99% (active) in test [2] (setting [8]); 94% (active) in test [2] (at 50.0 µM). For the same compound, the growth inhibition in test [3] (setting [7]) was 36%; in test [3] (setting [8]) it was 97% (active); in test [3] (at 50.0 µM), 92.2% (active); in test [4] (setting [7]), 95% (active); in test [4] (setting [8]), 98% (active); in test [4] (at 50.0 µM) it was 91.2% (active). For the same compound, the growth inhibition is 94% (active) in test [5] (setting [7]); 98% (active) in test [5] (setting [8]); 91% (active) in test [5] (at 50.0 µM); 93% (active) in test [6] (setting [7]); 97% (active) in test [6] (setting [8]); 91.5% (active) in test [6] (at 50.0 µM).
With `COc1ccc(O)c(/C=C/[N+](=O)[O-])c1`, the growth inhibition is 16% in test [1] (setting [7]); 99% (active) in test [1] (setting [8]); 99.4% (active) in test [1] (at 50.0 µM); -1% in test [2] (setting [7]); 99% (active) in test [2] (setting [8]); 98.8% (active) in test [2] (at 50.0 µM). Moreover, the growth inhibition in test [3] (setting [7]) is 20%; in test [3] (setting [8]), 99% (active); in test [3] (at 50.0 µM), 99.1% (active); in test [4] (setting [7]), 5%; in test [4] (setting [8]) it was 98% (active); in test [4] (at 50.0 µM), 99.2% (active). Besides, the growth inhibition in test [5] (setting [7]) is 41%; in test [5] (setting [8]) it was 99% (active); in test [5] (at 50.0 µM), 99.3% (active); in test [6] (setting [7]) it was 21%; in test [6] (setting [8]) it was 99% (active); in test [6] (at 50.0 µM), 98.9% (active).
As to `CCN1CCC(O)(c2ccc(Cl)cc2)C(C(=O)c2ccc(Cl)cc2)C1` (configuration not stated), the growth inhibition in test [1] (setting [7]) was -8%; in test [1] (setting [8]) it was 65%; in test [1] (at 50.0 µM), 99% (active); in test [2] (setting [7]) it was 6%; in test [2] (setting [8]), 74% (active); in test [2] (at 50.0 µM) it was 97.8% (active). Besides, the growth inhibition in test [3] (setting [7]) is 3%; in test [3] (setting [8]) it was 67%; in test [3] (at 50.0 µM), 98.8% (active); in test [4] (setting [7]) it was -7%; in test [4] (setting [8]), 93% (active); in test [4] (at 50.0 µM), 97.2% (active). The growth inhibition was 18% in test [5] (setting [7]); 80% (active) in test [5] (setting [8]); 98.5% (active) in test [5] (at 50.0 µM); 3% in test [6] (setting [7]); 77% (active) in test [6] (setting [8]); 98.5% (active) in test [6] (at 50.0 µM).
With `O=C(O)c1ccc([Se][Se]c2ccc(C(=O)O)cc2)cc1`, the growth inhibition in test [1] (setting [7]) was 63%; in test [1] (setting [8]), 97% (active); in test [1] (at 50.0 µM) it was 89.9% (active); in test [2] (setting [7]), 39%; in test [2] (setting [8]) it was 98% (active); in test [2] (at 50.0 µM), 92.8% (active). Also, the growth inhibition in test [3] (setting [7]) was 58%; in test [3] (setting [8]) it was 99% (active); in test [3] (at 50.0 µM), 93.3% (active); in test [4] (setting [7]), 33%; in test [4] (setting [8]) it was 94% (active); in test [4] (at 50.0 µM) it was 91.5% (active). Moreover, the growth inhibition in test [5] (setting [7]) is 41%; in test [5] (setting [8]), 99% (active); in test [5] (at 50.0 µM), 91.2% (active); in test [6] (setting [7]), 67%; in test [6] (setting [8]) it was 97% (active); in test [6] (at 50.0 µM) it was 91.1% (active).
As to `O=C(c1ccccc1)c1c(CC(O)c2cccnc2)n(C(=O)c2ccccc2)c2ccccc12` (configuration not stated), the growth inhibition in test [1] (setting [7]) is 6%; in test [1] (setting [8]), 96% (active); in test [1] (at 50.0 µM) it was 91% (active); in test [2] (setting [7]), 3%; in test [2] (setting [8]), 96% (active); in test [2] (at 50.0 µM), 89.2% (active). For the same compound, the growth inhibition in test [3] (setting [7]) was 13%; in test [3] (setting [8]), 97% (active); in test [3] (at 50.0 µM), 90.7% (active); in test [4] (setting [7]), 19%; in test [4] (setting [8]), 96% (active); in test [4] (at 50.0 µM), 56.5%. Besides, the growth inhibition in test [5] (setting [7]) was -5%; in test [5] (setting [8]) it was 97% (active); in test [5] (at 50.0 µM) it was 87.9% (active); in test [6] (setting [7]), 2%; in test [6] (setting [8]), 94% (active); in test [6] (at 50.0 µM) it was 91% (active).
For `CC[C@@H]1C(=O)OC[C@@H]1Cc1cncn1C`, the growth inhibition was -3% in test [1] (setting [7]); -8% in test [1] (setting [8]); -4.1% in test [1] (at 50.0 µM); 18% in test [2] (setting [7]); -4% in test [2] (setting [8]); -35.8% in test [2] (at 50.0 µM). Besides, the growth inhibition in test [3] (setting [7]) is 7%; in test [3] (setting [8]) it was -18%; in test [3] (at 50.0 µM), -20.9%; in test [4] (setting [7]), -27%; in test [4] (setting [8]), -90%; in test [4] (at 50.0 µM), 26%. Also, the growth inhibition in test [5] (setting [7]) is -11%; in test [5] (setting [8]), -4%; in test [5] (at 50.0 µM), -19.1%; in test [6] (setting [7]) it was -7%; in test [6] (setting [8]), -1%; in test [6] (at 50.0 µM) it was -9.2%.
As to `O=C(Oc1ccc(S(=O)(=O)F)cc1F)c1ccccc1Cl`, the growth inhibition in test [1] (setting [7]) is 5%; in test [1] (setting [8]), 99% (active); in test [1] (at 50.0 µM) it was 99.2% (active); in test [2] (setting [7]), 5%; in test [2] (setting [8]) it was 99% (active); in test [2] (at 50.0 µM) it was 99.5% (active). In addition, the growth inhibition in test [3] (setting [7]) is -2%; in test [3] (setting [8]), 99% (active); in test [3] (at 50.0 µM), 99.3% (active); in test [4] (setting [7]), -10%; in test [4] (setting [8]), 99% (active); in test [4] (at 50.0 µM) it was 99% (active). The growth inhibition was 6% in test [5] (setting [7]); 99% (active) in test [5] (setting [8]); 99.4% (active) in test [5] (at 50.0 µM); 21% in test [6] (setting [7]); 99% (active) in test [6] (setting [8]); 98.7% (active) in test [6] (at 50.0 µM).
On to `O=C1C(Cl)=C(Cl)C(=O)c2ccccc21`, for which the growth inhibition in test [1] (setting [7]) was 99% (active); in test [1] (setting [8]) it was 96% (active); in test [1] (at 50.0 µM), 97.8% (active); in test [2] (setting [7]), 55%; in test [2] (setting [8]), 98% (active); in test [2] (at 50.0 µM) it was 97% (active). Moreover, the growth inhibition is 99% (active) in test [3] (setting [7]); 97% (active) in test [3] (setting [8]); 98.2% (active) in test [3] (at 50.0 µM); 99% (active) in test [4] (setting [7]); 95% (active) in test [4] (setting [8]); 96.6% (active) in test [4] (at 50.0 µM). For the same compound, the growth inhibition in test [5] (setting [7]) is 98% (active); in test [5] (setting [8]), 96% (active); in test [5] (at 50.0 µM) it was 97.5% (active); in test [6] (setting [7]), 99% (active); in test [6] (setting [8]), 96% (active); in test [6] (at 50.0 µM), 98% (active).

These data come from PubChem BioAssay (NCI).
